For 92 molecules, Potency results are on record in ChEMBL document CHEMBL1201862, “PubChem BioAssay data set” (2004).

Molecules are shown by their SMILES. Screen size: about 400,000 compounds; about 2,100 (0.53%) were called active. Inconclusive results (about 14%) are left out. The rule behind the calls is not given here. This excerpt belongs to a sample that is enriched for actives.

The experiment deals with Ataxin-2 (Homo sapiens) (UniProt Q99700). Put plainly: qHTS for Inhibitors of ATXN expression. Type of experiment: functional. A general note: qHTS replaces the single test concentration by a dilution series.
Sequence of Ataxin-2 (Homo sapiens) (Q99700 whole entry): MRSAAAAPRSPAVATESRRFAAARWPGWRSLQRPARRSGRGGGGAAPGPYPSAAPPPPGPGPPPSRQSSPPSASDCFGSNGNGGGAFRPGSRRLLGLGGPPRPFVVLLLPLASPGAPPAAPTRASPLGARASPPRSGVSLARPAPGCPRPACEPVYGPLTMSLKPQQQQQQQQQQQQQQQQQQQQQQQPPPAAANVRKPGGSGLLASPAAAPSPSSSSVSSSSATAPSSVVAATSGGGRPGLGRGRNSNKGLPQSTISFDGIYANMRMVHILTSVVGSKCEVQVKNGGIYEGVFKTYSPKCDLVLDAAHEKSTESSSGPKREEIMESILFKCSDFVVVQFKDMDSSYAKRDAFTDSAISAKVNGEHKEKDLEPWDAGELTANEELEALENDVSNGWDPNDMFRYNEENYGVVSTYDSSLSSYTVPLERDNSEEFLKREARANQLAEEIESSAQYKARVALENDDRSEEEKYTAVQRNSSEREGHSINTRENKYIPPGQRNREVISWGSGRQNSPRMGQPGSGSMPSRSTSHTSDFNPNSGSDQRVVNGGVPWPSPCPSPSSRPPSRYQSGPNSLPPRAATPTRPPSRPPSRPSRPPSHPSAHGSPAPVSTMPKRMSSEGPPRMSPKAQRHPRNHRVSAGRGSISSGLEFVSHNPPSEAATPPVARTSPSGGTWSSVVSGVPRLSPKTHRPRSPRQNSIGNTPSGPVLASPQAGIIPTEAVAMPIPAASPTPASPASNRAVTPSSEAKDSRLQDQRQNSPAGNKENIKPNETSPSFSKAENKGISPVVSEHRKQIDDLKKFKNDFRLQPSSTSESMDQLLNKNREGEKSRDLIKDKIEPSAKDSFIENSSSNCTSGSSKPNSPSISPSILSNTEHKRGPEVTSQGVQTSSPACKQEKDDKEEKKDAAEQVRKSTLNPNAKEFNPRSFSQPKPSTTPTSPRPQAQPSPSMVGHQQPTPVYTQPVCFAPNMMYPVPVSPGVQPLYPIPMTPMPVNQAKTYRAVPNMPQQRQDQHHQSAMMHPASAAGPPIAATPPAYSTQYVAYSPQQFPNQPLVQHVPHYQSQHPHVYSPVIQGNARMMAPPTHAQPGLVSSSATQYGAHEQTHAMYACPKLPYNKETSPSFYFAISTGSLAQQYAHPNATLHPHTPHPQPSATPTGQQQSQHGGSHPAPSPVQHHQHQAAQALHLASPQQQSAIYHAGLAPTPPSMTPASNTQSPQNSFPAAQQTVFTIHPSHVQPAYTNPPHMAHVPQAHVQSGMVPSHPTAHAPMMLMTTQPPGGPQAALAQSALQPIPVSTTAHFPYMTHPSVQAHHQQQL
On to `C=CCNC(=S)Nc1cccc(NC(=S)NCC=C)c1`, for which the Potency entry was “inactive”.
With `O=C1CCN2C=Nc3cccc4ccc1c2c34`, the Potency entry was “inactive”.
As for `CCC1=NN(C(=O)c2ccccc2O)C(O)(c2ccccc2)C1` (configuration not stated), the figure is 25.1 µM (active); as for `NC(=O)C[n+]1cccc(C(=O)Nc2ccccc2)c1`, “inactive”.
As for `CCN(CC(=O)Nc1ccccc1OC)C(=O)c1ccccc1Sc1ccccc1C#N`, the entry is “inactive”; as for `CCCCCn1nc(-c2ccccc2)c2nc3ccccc3nc21`, “inactive”.
As for `CC(=O)c1cc2ccc(O)cc2oc1=O`, the entry is “inactive”.
As to `O=C(COC(=O)Cn1cnc2ccccc2c1=O)NCc1ccccc1Cl`, the Potency result was “inactive”.
Then `O=C(O)c1ccc(N2C(=O)CC(SC(=NCc3ccc4c(c3)OCO4)Nc3ccc(F)cc3)C2=O)cc1` (configuration not stated), with “inactive”; and `CC(C)(C)C(=O)/C=c1\s/c(=C\c2ccc(-c3ccc([N+](=O)[O-])cc3)o2)c(=O)n1CC(=O)NC(N)=O`, with “inactive”; and `CCn1c(=N)c(C(=O)NC2CCCCC2)cc2c(=O)n3cccc(C)c3nc21`, with “inactive”.
Take `CCOC(=O)CCc1c(C)c2ccc3c(c2oc1=O)CN(CCCO)CO3`: the Potency entry is “inactive”.
Then `Cc1ccc(S(=O)(=O)N2CCCCC2)cc1C(=O)Nc1ccc(S(=O)(=O)Nc2ncccn2)cc1`, with “inactive”; and `C[C@H](CO)N1C[C@H](C)[C@@H](CN(C)C(=O)Nc2ccc(C(F)(F)F)cc2)Oc2c(NC(=O)Nc3ccccc3)cccc2C1=O`, with 25.1 µM (active).
As for `CCc1cccc2c1Sc1ccccc1CC2N1CCNCC1` (configuration not stated), the figure is 39.8 µM (active); as for `Cc1cnc(-n2ncc(C(=O)N3CCN(C(C)C)CC3)c2-c2ccco2)nc1-c1ccc(F)cc1`, “inactive”; as for `CCc1ccc(OCC(=O)NC(N=C(S)Nc2ccc(Cl)cc2)C(Cl)(Cl)Cl)cc1` (configuration not stated), 39.8 µM (active).
As for `CN(C)S(=O)(=O)c1cccc(NC(=O)CSc2cccc3cccnc23)c1`, the figure is 39.8 µM (active); as for `CCOCCCn1c(=N)c(C(=O)NCc2cccnc2)cc2c(=O)n3cc(C)ccc3nc21`, “inactive”.
With `CC(C)N(CCNCc1nnc(-c2ccccc2)o1)C(C)C`, the Potency entry is “inactive”.
Then `CCCOc1ccc(C(=O)c2ccccc2C(=O)OC2CCOC2=O)cc1OCCC` (configuration not stated), with 39.8 µM (active); and `COc1ccc(/C=N/NC(=O)c2cc[nH]n2)cc1Cn1nc(C)c([N+](=O)[O-])c1C`, with “inactive”.
As for `CCCCCOc1ccc(CSC2=NCCN2)cc1[N+](=O)[O-]`, the figure is 35.5 µM (active); as for `O=C(NN=Cc1cc([N+](=O)[O-])ccc1O)c1cccc2ccccc12`, 33.6 µM (active); as for `Cc1ccc(NC(=O)/C(C#N)=C/c2cn(CC(=O)NCc3ccco3)c3ccccc23)cc1C`, “inactive”.
Then `CC(C)(C)N(NS(=O)(=O)c1ccc(F)cc1)c1ccccc1`, with “inactive”; and `C=CCN(c1ccccc1)S(=O)(=O)c1cccc(C(=O)Oc2ccc3c(C)cc(=O)oc3c2)c1`, with “inactive”.
As for `CCN1CCN(Cc2c(O)ccc3c(C)c(-c4ccc(OC)cc4)c(=O)oc23)CC1`, the Potency result is “inactive”.
As for `N=c1c(C(=O)NC2CCCC2)cc2c(=O)n3ccccc3nc2n1C1CCCCC1`, the entry is “inactive”; as for `Cc1nc(N2CCCCCC2)c2ccccc2n1`, “inactive”; as for `COC(=O)c1cnc(SCc2ccc(Cl)cc2)n1C`, “inactive”.
As for `Clc1ccc(-c2nc(N3CCOCC3)nc3ccccc23)cc1`, the entry is “inactive”; as for `Cc1nc(SCc2ccccc2)c2ccsc2n1`, “inactive”; as for `COc1ccc(CNCCSc2nnnn2C)c(OC)c1OC`, “inactive”.
As for `CCCOc1ccccc1NC(=O)/C=C/C(N)=O`, the figure is 35.5 µM (active); as for `COc1ccc(N2CC(C(=O)N[C@@H](C)C(=O)NCc3ccccc3OC)CC2=O)cc1` (some centres not stated), “inactive”; as for `O=C(NCc1nnc(S)n1-c1cccc(C(F)(F)F)c1)c1ccc(S(=O)(=O)N2CCCCC2)cc1`, “inactive”.
Regarding `Cc1ccc(S(=O)(=O)NC(C)C(=O)OCC(=O)Nc2sccc2C(N)=O)cc1` (configuration not stated), the Potency result is “inactive”.
Then `COc1cc(/C=C/c2onc(C)c2[N+](=O)[O-])cc(OC)c1OC`, with “inactive”.
As for `Cc1c(C(=O)Nc2ccc3c(c2)OCCO3)sc2nc(-c3ccccc3)cn12`, the figure is 39.8 µM (active).
As for `Cc1ccc(C2=NN=C(c3ccccc3)c3ncccc3N2)cc1`, the entry is “inactive”; as for `CCOC(=O)c1c(NC(C)=O)sc2c1CCC(C=O)=C2Sc1ccccc1`, 39.8 µM (active).
Turning to `N=c1oc2c3c4c(cc2cc1C(=O)Nc1ccccc1)CCCN4CCC3`, the Potency result was “inactive”.
Then `CCOc1ccc(Nc2nc3c(C)cccc3cc2C#N)cc1`, with “inactive”; and `N#C/C(=C\c1cc(Cl)cc(Cl)c1O)C(=O)NC1CCCCC1`, with “inactive”.
Then `Cc1cccc(N2CCN(C(=O)Cn3ncc4c3-c3cc(C)ccc3OC4)CC2C)c1` (configuration not stated), with 39.8 µM (active); and `O=c1cc(N2CCCCC2)c(-c2ccccc2)nn1Cc1ccccc1`, with “inactive”; and `CCOc1ccc2nc3ncccc3c(O)c2c1`, with “inactive”.
Then `COc1ccc(C)cc1NCc1ccc([N+](=O)[O-])cc1`, with “inactive”; and `Cc1cc2n(n1)C(c1ccccc1)CC(c1ccc(Br)cc1)=N2` (configuration not stated), with “inactive”.
Consider `O/N=C1\CCCc2ccc3ccccc3c21`, for which the Potency entry is “inactive”.
As for `COc1cc(/C=C/C(=O)OCC(=O)Nc2ccc([N+](=O)[O-])cc2)ccc1O`, the entry is “inactive”; as for `O=S(=O)(/C=C/c1ccccc1)NCc1ccccc1Cl`, “inactive”.
Then `Oc1ccc(C2C=C(c3ccc(F)cc3)Nc3ncnn32)cc1` (configuration not stated), with “inactive”; and `CCOc1ccc(CCN2C(=O)C(=O)N([C@@H](CC(C)C)CN3CCC[C@H]3CN3C(=O)C(=O)NC[C@@H]3Cc3ccccc3)C[C@@H]2Cc2ccccc2)cc1`, with 25.1 µM (active).
As for `CC(=O)n1cc(N(C(=O)CCl)c2ccccc2)c2ccccc21`, the figure is 22.4 µM (active); as for `Cc1ccc(S(=O)(=O)Nc2ccc3c(c2)CC(=O)N([C@H](C)CO)C[C@H](C)[C@H](CN(C)Cc2ccc4c(c2)OCO4)O3)cc1`, 35.5 µM (active); as for `COc1ccc([C@H]2C[C@H](O)[C@@H](n3cc(COC(=O)c4ccccc4)nn3)CN2CC2CCCCC2)cc1`, 35.5 µM (active).
For `CCOC(=O)c1c(NC(=O)c2ccc(S(=O)(=O)N3CCCC(C)C3)cc2)sc2c1CC(C)(C)NC2(C)C` (configuration not stated), the Potency result is “inactive”.
Take `CC(=O)Nc1c(-c2ccccc2)nc2ccc(Cl)cn12`: the Potency entry is “inactive”.
Regarding `C=Cc1ncc(OC)c2c1[nH]c1ccccc12`, the Potency was 11.9 µM (active).
For the molecule `COc1ccc(NC(=O)Cn2c(SCc3cc(C)ccc3C)nc3ccncc32)c(OC)c1OC`, the Potency is 39.8 µM (active).
As for `CC1CC(=O)Nc2ccccc2N1C(=O)COc1ccccc1C(N)=O` (configuration not stated), the entry is “inactive”; as for `CCc1ccc(C(c2ccccc2)c2c(C)[nH]c3ccccc23)s1` (configuration not stated), 39.8 µM (active).
Then `CC(=O)c1ccc(Nc2cc(C)nc3c(C)cc(C)cc23)cc1`, with 29.9 µM (active).
Then `O=C(CSc1nnc(O)nc1O)N/N=C/C=C/c1ccccc1`, with “inactive”; and `CC(C)NCC(O)Cn1c2c(c3ccccc31)CCc1c-2cnn1-c1ccccc1` (configuration not stated), with 25.1 µM (active); and `COc1ccc(Nc2cc(C)c3cc(NC(=O)c4cc(OC)cc(OC)c4)ccc3n2)cc1`, with “inactive”.
On to `CC(C)(C)c1ccc2c(c1)OC(C(=O)N/N=C\c1ccncc1)CO2` (configuration not stated), for which the Potency entry is “inactive”.
As for `CN(C)CCCn1c(N)c(C#N)c2nc3ccccc3nc21`, the entry is “inactive”; as for `CC(=O)NN1C(=O)c2ccc3c4c(ccc(c24)C1=O)C(=O)N(NC(C)=O)C3=O`, 25.1 µM (active).
Then `Cc1nc(N)c(Br)c(C)c1Br`, with “inactive”; and `COc1cc(/C=C(\C#N)c2nc3ccccc3s2)ccc1OCC(=O)Nc1ccccc1`, with “inactive”.
As for `CC(=O)c1ccc(-c2cnc3c(NC=O)cc(-c4ccccc4Oc4ccccc4)cn23)cc1`, the entry is “inactive”.
Turning to `N#Cc1ccc(C(=O)CSc2nnc(-c3ccc(C(F)(F)F)cn3)s2)cc1`, the Potency result was “inactive”.
Then `CCOC(=O)c1[nH]c2ccc(Cl)cc2c1NC(=O)/C=C/c1ccc2c(c1)OCO2`, with 44.7 µM (active).
Then `CCOC(=O)N1CCN(C(=O)c2cn(CC)c3ccc(S(=O)(=O)N4CCCCC4)cc3c2=O)CC1`, with “inactive”.
Then `Nn1cnnc1SCC(=O)N1CCc2ccccc2C1`, with “inactive”; and `COCCNC(=O)Cc1c(C)c2c(cc(C)c3c(C)coc32)oc1=O`, with “inactive”; and `CC(=O)Nc1ccc(/C(C)=N/Nc2nc(N3CCOCC3)nc(N3CCOCC3)n2)cc1`, with “inactive”.
For the molecule `COc1ccc(C(=O)c2[nH]c(N)c(C(=O)NCCc3c[nH]c4ccccc34)c2-c2ccccc2Br)cc1`, the Potency is 31.6 µM (active).
As for `CCCc1cc(=O)oc2c(C)c(O)c(CN3CCCCC3)cc12`, the entry is “inactive”.
Then `O=C(N/N=C/c1sc(N2CCOCC2)nc1-c1ccccc1)c1cccc(S(=O)(=O)N2CCCC2)c1`, with “inactive”; and `Cc1cc(C)cc(OCC(O)CN2CCC(CN3C(=O)c4cccc5cccc(c45)C3=O)CC2)c1` (configuration not stated), with 28.2 µM (active); and `O=C(NCC1CCCCC1)C1(CC2CC(c3cccc(Br)c3)=NO2)CCNCC1` (configuration not stated), with 35.5 µM (active).
With `COc1ccccc1C=CC(=O)C=Cc1ccccc1OC`, the Potency was 16.8 µM (active).
Then `C=CC[C@@H](CC(=O)N(CCO)Cc1ccccc1)C(=O)N[C@H](COC(=O)[C@@H](CC=C)CC(=O)OC(C)(C)C)Cc1c[nH]c2ccccc12`, with 35.5 µM (active); and `CN(C)/C=C1\C=C2C(=O)c3ccccc3N2C1=O`, with “inactive”.
Then `CC(C)(C)OC(=O)c1c(N)n(CCCN2CCCC2=O)c2nc3ccccc3nc12`, with “inactive”; and `Cn1c(C(=O)N2CCOCC2)cc2c(=O)n3ccccc3nc21`, with “inactive”; and `Cc1csc2ncc(C(=O)N3CCc4ccccc43)c(=O)n12`, with “inactive”.
Then `Cn1c(=O)c2c(nc(NCc3ccccc3)n2Cc2ccc(Cl)c(Cl)c2)n(C)c1=O`, with 35.5 µM (active).
